Experimental data: PubChem BioAssay
A number with no mark means an inactive call. How the calls were made is not given here. Where a SMILES comes first, the peptide text is derived from it. The star is where a group is joined. Boc = CC(C)(C)OC(=O)*

Each compound was assayed against Pantothenate synthetase (Mycobacterium tuberculosis (strain ATCC 25618 / H37Rv)) (UniProt P9WIL5) (assay: Recombinant Mtb pantothenate synthetase (PanC) inhibitors, coupled enzyme, confirmatory (AID 375;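 further: 0% = full reaction with vehicle and 100% = no enzyme background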)). Details: coupled enzyme assay; at 10 µM, active compounds read high.
Pantothenate synthetase (Mycobacterium tuberculosis (strain ATCC 25618 / H37Rv)), sequence (P9WIL5 whole entry, looked up): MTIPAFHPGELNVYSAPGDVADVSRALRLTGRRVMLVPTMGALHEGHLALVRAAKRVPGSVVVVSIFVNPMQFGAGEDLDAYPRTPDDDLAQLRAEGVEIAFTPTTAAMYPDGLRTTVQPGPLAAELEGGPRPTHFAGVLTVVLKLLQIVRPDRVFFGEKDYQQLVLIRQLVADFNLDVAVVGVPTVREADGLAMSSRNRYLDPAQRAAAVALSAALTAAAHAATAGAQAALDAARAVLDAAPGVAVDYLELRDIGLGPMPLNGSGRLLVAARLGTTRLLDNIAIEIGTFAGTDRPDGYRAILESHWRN
`COc1cc(C2C(C#N)=C(N)OC3=C2C(=O)CCC3)ccc1OC(=O)N1CCOCC1` (centres undefined) gave an inhibition of 0%. In the case of `COc1ccc(CCN2C(=O)C3C4C=CC(C4)C3C2=O)cc1OC` (centres undefined), the inhibition was 0%. Compound `O=C(Cn1cnc2ccccc2c1=O)NCCC(=O)N1CCN(Cc2ccccc2)CC1` has an inhibition of 0%. For `O=C(CCCn1c(=S)[nH]c2ccccc2c1=O)N1CCCCC1`, the inhibition was 0%. For `O=S(=O)(Nc1cccc2ncccc12)c1cccs1`, the inhibition was 6%. In the case of `CN(Cc1cccs1)CC(O)COCc1ccco1` (centres undefined), the inhibition was 0%. `N#Cc1c(N2CCOCC2)nc(N2CCCCC2)c2c1CCN(C1CCCCC1)C2` showed an inhibition of 0%. With `CCNc1oc(COc2ccccc2F)nc1C#N` the inhibition was 9%. In the case of `N#Cc1c2n(c(=O)[nH]c1=O)CCCCC2`, the inhibition was 0%. `CCOC(=O)C1CCCN(C(=O)c2cc3c(-c4cccc(OC)c4)nn(C)c3s2)C1` (centres undefined) was tested, and the inhibition was 0%. `O=C(c1ccco1)N1CCN(c2c(-c3ccccc3)c3cc(Cl)ccc3[nH]c2=O)CC1` gave an inhibition of 5%. With `CC(C)CC(NC(=O)OC(C)(C)C)C(=O)NC(C(=O)N1CCCC1C(N)=O)C(C)C` (stereo not drawn) (Boc-Leu-Val-Pro-NH2; configuration not given here) the inhibition was 0%. Work on `Cc1cc(NC(=O)c2cnn3c(C(F)F)cc(C4CC4)nc23)no1` yielded an inhibition of 0%. With `O=C(Nc1cccnc1)Nc1ccccn1` the inhibition was 0%. `O=C(CN(CCc1ccccc1)C(=O)CNS(=O)(=O)c1ccccc1)NCC1CCCO1` (centres undefined) gave an inhibition of 0%. `O=C(Cn1cnc2c(nnn2Cc2ccc(Cl)cc2)c1=O)NCC1CCCO1` (centres undefined) showed an inhibition of 0%. For `CCN(CC)C(=O)c1sc(NC(=O)c2ccco2)c(C#N)c1C`, the inhibition was 15%. `CCCc1nc(NCc2ccncc2)c2nnn(Cc3ccccc3F)c2n1` was tested, and the inhibition was 0%. With `Cn1c(=O)cc(OCCCC(=O)N2CCCCC2)c2ccccc21` the inhibition was 0%. Compound `CC(=O)N1c2c(cc(Br)cc2S(=O)(=O)N2CCN(c3ccccn3)CC2)CC1C` (centres undefined) has an inhibition of 0%. Compound `COc1ccccc1NC(=O)NC1(C(=O)N2CCC(O)CC2)CCCCC1` has an inhibition of 0%. For `COCc1nnc(NC(=O)c2ccc(S(=O)(=O)N(C)c3ccccc3)cc2)o1`, the inhibition was 0%. For `COCCCNC(=O)C1CCCN(C(=O)Nc2ccc(OC)cc2)C1` (centres undefined), the inhibition was 2%. `CC1CN(c2nc3ccccn3c(=O)c2/C=C(\C#N)S(=O)(=O)c2ccccc2)CC(C)O1` (centres undefined) gave an inhibition of 5%. Compound `CCOC(=O)N1CCN(c2cc(=O)n(-c3ccc(OCC)cc3)c(=O)[nH]2)CC1` has an inhibition of 5%. `N#C/C(C(=O)N1CCOCC1)=C1/SC(Cc2ccccc2)C(=O)N1c1ccccc1` (centres undefined) gave an inhibition of 0%. In the case of `Cc1ccccc1-n1c(=O)cc(N2CCN(C(=O)c3ccco3)CC2)[nH]c1=O`, the inhibition was 0%. `CC(=O)c1cccc(NC(=O)N2CCCC2C(=O)NCc2ccc(C)cc2)c1` (centres undefined) was tested, and the inhibition was 4%. Compound `CC1CCCN(S(=O)(=O)c2ccc(C(=O)Nc3nnc(-c4ccccc4Cl)o3)cc2)C1` (centres undefined) has an inhibition of 0%. For `O=C(Nc1ccccc1C(=O)N1CCOCC1)C1CCC(=O)N1C1CCCC1` (centres undefined), the inhibition was 1%. With `CCc1ccc(C=NC23CN4CN(CN(C4)C2)C3)s1` the inhibition was 0%. `Cn1cccc1Cc1nnc(SCC(N)=O)n1-c1ccc(F)cc1` showed an inhibition of 0%. `Cc1ccc(NC(=O)CSc2nnc(CSc3nc(C)cc(C)n3)n2Cc2ccco2)c(C)c1` showed an inhibition of 0%. Compound `CCOC(=O)c1c(NC(=O)COC(=O)c2c(C)noc2C)sc2c1CCC2` has an inhibition of 1%. With `O=C(c1ccc(Br)o1)N(c1ccc(Br)cc1)C1C=CS(=O)(=O)C1` (centres undefined) the inhibition was 0%. `O=C(Nc1ccccn1)NC(C(F)(F)F)C(F)(F)F` gave an inhibition of 0%. `CCc1nnc(NC(=O)c2cccc(C(=O)Nc3nnc(CC)s3)n2)s1` gave an inhibition of 0%. `COc1ccc2c(c1)n([O-])c1c([n+]2=O)CCC1` gave an inhibition of 0%. `C=CCOc1ccc(C2/C(=C(\O)c3c(C)[nH]c(C(=O)OC)c3C)C(=O)C(=O)N2CCN(C)C)cc1` (centres undefined) showed an inhibition of 0%.
